KKLEB tox: reduces viability of KKLEB cystic fibrosis airway cells; AID 602141; activity change (cytotoxicity), % at 5 µM; hit rate 0.36% among 360,000; KKLEB CF airway cells viability, ATPlite luminescence, overnight; hits give low values; cells stimulated with P. aeruginosa culture filtrate;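 active = corrected activity change at or below -50% at 5 µM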
TWEAK-Fn14 inh: blocks TWEAK-Fn14 interaction in a reporter cell assay | inhibition, % at 10 µM | TWEAK-stimulated Fn14 reporter cells, luciferase luminescence, 8 h | hit rate 2% among 360,000 | AID 1159606; in the data active = inhibition above about 50%
CF NFkB inh: cystic fibrosis NF-kB activation inhibition. KKLEB NF-kB-GFP reporter, PAF-induced, GFP fluorescence overnight. inhibition, % at 5 µM. hit rate 0.86% among 360,000. AID 588850;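 active = at least 50% inhibition at 5 µM, scaled per plate between neutral and stimulator controls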;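 note: PAF is a Pseudomonas aeruginosa culture filtrate used as stimulus; plate controls were PAF-stimulated DMSO wells for no effect and unstimulated DMSO wells for full effect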
Peg3 promoter: reduces Peg3 promoter-driven luciferase expression in HeLa. HeLa PEG-Prom luciferase reporter, luminescence, overnight. inhibition, % at 20 µM. hit rate 1.7% among 360,000. AID 588405;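 active = inhibition of at least 50% at 20 µM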
TROY signal inh: blocks TROY-dependent signaling in reporter cells; Q293 LMP1-TROYcd NF-kB luciferase reporter, 4 h; inhibition, % at 10 µM; hit rate 0.98% among 360,000; AID 1347056;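 active = compounds whose plate-normalised and pattern-corrected inhibition of the luciferase reporter signal at the single screening dose is 50% or more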
HIF-2a block: HIF-2a inhibition; 786-0 RCC cells HIF-2a reporter, luciferase luminescence, overnight; inhibition, % at 18.8 µM; hit rate 0.72% among 360,000;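 active = inhibition of the luminescence signal of 40% or more relative to plate controls, in a single-dose primary screen at 18.75 µM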
Mdm2 MdmX conf: Mdm2/MdmX (human) interaction inhibition, confirmed; shares compounds with HIF-2a block; SaOS-2 split-luciferase Mdm2/MdmX complementation, luminescence; inhibition, % at 8 µM; hit rate 99% among 740; AID 504601;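 active = mean inhibition of the luminescence signal across two replicates at or above 26 percent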
Target sequence (O15151 whole entry, looked up): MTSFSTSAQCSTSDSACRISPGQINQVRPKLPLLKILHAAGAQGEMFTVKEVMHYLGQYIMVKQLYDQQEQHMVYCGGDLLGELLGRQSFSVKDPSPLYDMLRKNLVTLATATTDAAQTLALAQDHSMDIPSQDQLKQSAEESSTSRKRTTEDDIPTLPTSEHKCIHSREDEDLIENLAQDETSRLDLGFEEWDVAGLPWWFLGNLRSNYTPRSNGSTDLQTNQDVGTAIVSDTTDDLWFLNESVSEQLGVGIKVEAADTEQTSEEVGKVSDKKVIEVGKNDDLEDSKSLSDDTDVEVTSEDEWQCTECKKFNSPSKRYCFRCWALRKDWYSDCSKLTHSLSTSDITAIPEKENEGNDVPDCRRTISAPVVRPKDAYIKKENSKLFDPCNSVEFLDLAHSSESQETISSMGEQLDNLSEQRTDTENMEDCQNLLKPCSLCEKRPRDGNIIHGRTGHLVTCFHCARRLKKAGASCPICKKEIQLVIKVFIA
Target sequence (Q00987 whole entry, looked up): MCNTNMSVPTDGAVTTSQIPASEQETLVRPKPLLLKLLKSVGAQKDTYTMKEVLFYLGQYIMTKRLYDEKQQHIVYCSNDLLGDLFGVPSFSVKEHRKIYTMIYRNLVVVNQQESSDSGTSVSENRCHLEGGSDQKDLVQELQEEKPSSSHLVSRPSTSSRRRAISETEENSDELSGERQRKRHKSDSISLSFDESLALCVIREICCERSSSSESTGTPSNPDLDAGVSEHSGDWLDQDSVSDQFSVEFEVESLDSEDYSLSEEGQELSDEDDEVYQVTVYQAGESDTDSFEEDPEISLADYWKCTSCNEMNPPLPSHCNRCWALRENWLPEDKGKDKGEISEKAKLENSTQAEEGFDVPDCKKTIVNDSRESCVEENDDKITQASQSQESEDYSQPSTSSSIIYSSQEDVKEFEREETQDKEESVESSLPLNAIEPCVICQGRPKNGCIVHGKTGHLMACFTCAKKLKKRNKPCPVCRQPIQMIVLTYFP
HIF-2a conf: confirmation of HIF-2a inhibitors; shares compounds with HIF-2a block; 786-0 RCC cells, HIF-2a luciferase reporter luminescence, overnight; inhibition, % at 18.8 µM; hit rate 56% among 1,800; AID 651580;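 active = mean inhibition across four replicates of at least 40 percent at the single tested concentration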
HIF-1a cs: inhibits HIF-1a reporter, a counter-screen for HIF-2a inhibitors. shares compounds with HIF-2a block. MiaPaCa-2 HIF-1a luciferase reporter, desferoxamine, overnight. inhibition, % at 18.8 µM. hit rate 72% among 1,800. AID 651589;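 active = mean inhibition of the reporter signal across four replicates at the single tested dose of 50% or more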
Numbers without * were called inactive; · = no result given. The list is not random: actives were taken first. Their share in the collection is about 4%.

SMILES	KKLEB tox	TWEAK-Fn14 inh	CF NFkB inh	Peg3 promoter	TROY signal inh	HIF-2a block	Mdm2 MdmX conf	HIF-2a conf	HIF-1a cs
CN(C)C(=O)c1nc2ccccc2s1	-2	18	-10	-101	21	-138	·	·	·
CCCc1nc([N+](=O)[O-])c(S(=O)(=O)c2ccccc2)n1CC(C)C	-16	83*	55*	48	26	45*	·	27	-43
O=C(NNC(=S)Nc1ccc(Cl)c(Cl)c1)c1ccccn1	-30	-14	36	18	-12	-166	85*	·	·
COC(=O)c1cccc(NC(=O)NC(=O)c2ccccc2Cl)c1	-25	-14	-5	-1	-17	57*	·	64*	-68
CCOc1ccc(C(=O)/C=C/c2cc(OC)c(OC)c(OC)c2)cc1	-25	42	5	62*	29	66*	·	53*	103*
COc1ccc(Cn2c(SCc3cc(C)ccc3C)nc3cc(OC)c(OC)cc3c2=N)cc1	-44	-3	25	104*	21	95*	103*	2	107*
C[C@@H]1CN([C@@H](C)CO)C(=O)c2cc(NC(=O)c3ccncc3)ccc2O[C@@H](C)CCCCO[C@@H]1CN(C)C(=O)Cc1ccccc1	12	11	-8	0	-3	5	·	·	·
O=C(COC(=O)c1ccccc1C(=O)c1ccc(Cl)c([N+](=O)[O-])c1)NC1CC1	-66*	95*	105*	99*	65*	84*	103*	30	101*
COc1ccccc1Cc1c(-c2ccc(C)cc2)nc2c(C)cc(Br)cn12	-25	25	28	29	23	-18	·	·	·
CCOc1ccc(OCc2cccc(C(=O)N/N=C/c3cccnc3)c2)cc1	1	-17	-7	-71	-26	71*	·	90*	-53
CCCCc1c(O)nc2ccccn2c1=O	11	25	-18	-12	10	7	·	·	·
COC(=O)c1ccccc1S(=O)(=O)NNC(=O)c1ccccc1-n1cccc1	12	-7	-6	-4	3	6	·	·	·
Cn1cnc([N+](=O)[O-])c1Oc1ccccc1	12	15	22	16	3	3	·	·	·
COC(=O)c1ccc(CN(c2ccccn2)S(=O)(=O)c2ccccc2)cc1	-8	14	7	8	-9	6	·	·	·
Cn1cc([N+](=O)[O-])c(C(=O)Nc2cc(Oc3ccccc3)cc([N+](=O)[O-])c2)n1	-29	43	78*	104*	12	95*	·	63*	108*
O=C(CNC(=O)c1ccccc1)NCCc1ccc(O)c(O)c1	0	0	-24	13	0	2	·	·	·
CN(C)/C=C1/Sc2ccccc2C1=O	4	-19	2	-16	12	-27	·	·	·
CCOC(=O)c1cccc(COC(=O)c2cccc(-c3nnc(-c4ccccc4)o3)c2)c1	-2	9	7	-75	-78	47*	·	51*	-65
CCN1CCN(c2nc(Nc3ccc(NC(C)=O)cc3)nc(Nc3ccc(NC(C)=O)cc3)n2)CC1	0	14	-2	6	63*	68*	·	-5	9
O=C(/C=C/c1ccccc1)CC(O)(c1ccccc1)C(F)(F)C(F)F (stereo not drawn)	-34	69*	23	101*	64*	70*	·	53*	106*
Nc1nc(F)nc2c1ncn2[C@@H]1O[C@H](CO)[C@@H](O)[C@H]1O	-28	87*	81*	95*	51*	57*	·	55*	107*
CCC(C)NC(=O)c1ccccc1NC(=O)/C(=C/c1ccc(OC)cc1)c1ccccc1 (stereo not drawn)	11	14	2	20	-3	6	·	·	·
C=C1C(=O)OC2C=C(CO)C3OC3C3OC3(C)CC(OC(=O)/C(=C/C)COC(C)=O)C12 (stereo not drawn)	-92*	83*	82*	106*	3	85*	·	93*	107*
C=C1C(=O)OC2C1CCC(C)=C1C(=O)C3OC3(C)C12 (stereo not drawn)	-85*	95*	86*	107*	41	92*	·	97*	101*
CCOC(=O)C1CCCCN1C(=O)CCc1c(C)nc2ncnn2c1C (stereo not drawn)	13	21	6	5	-3	63*	·	49*	28
SMILES	KKLEB tox	TWEAK-Fn14 inh	CF NFkB inh	Peg3 promoter	TROY signal inh	HIF-2a block	Mdm2 MdmX conf	HIF-2a conf	HIF-1a cs
CC[C@]1(C(=O)OC)[C@H]2C(=O)N(Cc3ccccc3)C(=O)[C@H]2[C@H]2CN=C(SCc3ccc(C)cc3)N21	7	9	-2	14	-6	7	97*	·	·
Nc1nc(-c2ccccc2)c(-c2ccccc2)s1	-9	11	18	11	-13	9	·	·	·
CC(C)(C)C(=O)N1CCN(c2ccc(NC(=O)c3ccc([N+](=O)[O-])o3)cc2)CC1	-4	-9	56*	97*	-15	88*	·	10	81*
COc1ccc(-c2cc(-c3ccccc3)c(C#N)c(S(C)(=O)=O)n2)cc1	-19	-141	33	104*	-59	88*	·	14	85*
Cn1cnc([N+](=O)[O-])c1S(=O)(=O)Oc1ccc(Cl)cc1	-98*	15	94*	103*	47	81*	·	30	26
CC(C)N1C(=O)/C(=C/c2nc3ccccc3c(=O)n2-c2ccccc2)c2ccccc21	1	44	3	32	3	64*	·	59*	102*
CCOc1cc(/C=N/NC(N)=O)cc(Br)c1OCC(=O)Nc1ccccc1C	-13	20	-10	42	2	40*	·	15	66*
CC(C)NC(=O)c1c(O)c2ccccc2[nH]c1=O	4	-9	0	-30	-35	-101	92*	·	·
Cc1ccc(Cc2c(-c3ccc(C)cc3)nc3c(C)cc(Br)cn23)cc1	-9	8	43	-7	-22	-11	·	·	·
COc1cc(C2c3c(-c4cc(Cl)c(C)cc4O)n[nH]c3C(=O)N2Cc2cccnc2)ccc1O (stereo not drawn)	-16	-22	26	32	-4	43*	·	31	60*
CCCC(=O)N1CCN(c2ccc(NC(=O)c3ccc([N+](=O)[O-])o3)cc2)CC1	-63*	-6	90*	100*	5	94*	·	64*	97*
Fc1ccc(-c2nc(-c3cccs3)no2)cc1	6	-14	-8	-296	-63	-230	·	·	·
COC(=O)C1CCN(C(=O)c2ccc(SC)cc2OC)CC1	-3	-10	10	-2	-2	5	·	·	·
